APOBEC3A inh: human APOBEC3A DNA deaminase inhibition | recombinant A3A, FAM/TAMRA ssDNA deamination fluorescence | inhibition, % at 20 µM | hit rate 0.41% among 330,000 | AID 493011;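 active = at least 40% inhibition at 20 µM here, with at most 30% in a related deaminase screen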;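 note: plate controls were A3A with DMSO for no effect and wells lacking A3A enzyme for full effect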
NTR1 ag: NTR1 (human) agonism; hit rate 0.17% among 330,000; P30989; activation, % at 20 µM; NTR1-U2OS beta-arrestin-GFP spot imaging, agonist mode;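 active = activation at or above 40% of the spot to cytoplasm intensity ratio, with at least 20 cells analyzed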;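 note: 0% = DMSO without peptide and 100% = 100 nM NTR1 peptide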
Target sequence (P30989 whole entry, looked up): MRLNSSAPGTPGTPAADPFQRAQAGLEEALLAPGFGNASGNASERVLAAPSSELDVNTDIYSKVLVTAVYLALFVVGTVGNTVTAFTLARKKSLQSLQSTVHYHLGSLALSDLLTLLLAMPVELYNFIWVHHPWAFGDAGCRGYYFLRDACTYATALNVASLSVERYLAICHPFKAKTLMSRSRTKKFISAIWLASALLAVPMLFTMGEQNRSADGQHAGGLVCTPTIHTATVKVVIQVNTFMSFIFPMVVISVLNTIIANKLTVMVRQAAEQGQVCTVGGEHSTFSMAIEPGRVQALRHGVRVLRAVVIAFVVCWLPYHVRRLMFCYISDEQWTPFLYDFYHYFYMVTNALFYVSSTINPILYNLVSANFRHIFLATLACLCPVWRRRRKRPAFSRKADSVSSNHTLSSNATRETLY
AHR act: human AHR activation; hit rate 2.5% among 320,000; P35869; AID 2796; AHR-responsive luciferase reporter cells, luminescence; activation, % at 5 µM; in the data active = activation above about 47%;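 note: 0% = vehicle wells and 100% = reference agonist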
A3G deaminase: inhibitors of human APOBEC3G DNA deaminase; Q9HC16; recombinant A3G, ssDNA deamination FAM/TAMRA fluorescence; inhibition, % at 20 µM; hit rate 0.28% among 330,000; AID 493012;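 active = inhibition of at least 40% at 20 µM, with no more than 30% in the related APOBEC3A deaminase screen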;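 note: plate controls were DMSO wells with A3G for no effect and wells lacking A3G enzyme for full effect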
A3A conf: confirmation of human APOBEC3A DNA deaminase inhibitors; inhibition, % at 20 µM; hit rate 63% among 1,400; shares compounds with APOBEC3A inh; recombinant A3A, ssDNA deaminase UDG fluorescence assay;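 active = inhibition reaching a set limit, 80% of the first screen's cutoff, at 20 µM in any replicate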;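 note: plate controls were DMSO wells with A3A for no effect and wells lacking A3A enzyme for full effect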
UDG A3A counter: counter-screen for APOBEC3A inhibitors: UDG; shares compounds with APOBEC3A inh; inhibition, % at 20 µM; 1,000 tested, under 10 active; UDG counterscreen, FAM/TAMRA uracil oligo fluorescence; AID 504714; call rule not given here
The depositor's hits bear a star; nt = no result given. A selection: hits, their analogues and other compounds. The true share with any hit is near 3.2%.

SMILES	APOBEC3A inh	NTR1 ag	AHR act	A3G deaminase	A3A conf	UDG A3A counter
COCCN(C(=O)c1cc(-c2ccco2)nc2ccccc12)c1c(N)n(Cc2ccccc2)c(=O)[nH]c1=O	46*	-2	1	25	32*	-4
COC(=O)CCCCCCCCCC[N+]1(C)CCCCC1	44*	-1	0	22	85*	2
CSC1=NC2C(N1)N(C)C(=O)N2C (configuration not stated)	58*	3	-2	20	21	nt
COCCn1c(SCC(=O)Nc2nc3ccccc3s2)nnc1-c1ccoc1C	3	0	17	1	nt	nt
CC(C#N)(Cc1ccccc1)Nc1ccccc1 (configuration not stated)	-4	0	0	-7	nt	nt
O=[N+]([O-])c1ccc(CN2CCN(c3ccccc3Cl)CC2)o1	54*	0	-1	3	0	nt
FC(F)(F)c1cccc(Cn2c3[n+](c4ccc(C(F)(F)F)cc42)CCCCC3)c1	49*	0	-1	21	75*	4
CCOc1ccc(NC(=O)c2ccc(Cl)c(NC(=O)c3ccco3)c2)cc1	-6	2	-2	-5	nt	nt
Cc1ccc(N2NC(=O)/C(=C/c3ccc(-c4ccc(Cl)c(C(=O)O)c4)o3)C2=O)cc1C	7	-3	1	1	nt	nt
COc1ccccc1NC(=O)Nc1nnc(-c2ccco2)s1	-1	2	5	-5	nt	nt
C=CCn1c(NC(=O)c2ccc(C)cc2)c(C#N)sc1=N	56*	5	11	24	71*	1
O=[N+]([O-])c1ccc(S(=O)(=O)NCC(c2cccnc2)N2CCc3ccccc3C2)cc1 (configuration not stated)	-2	2	0	-11	nt	nt
CN(C(=O)C1CCCN(c2ncnc3c2nc2n3CCCCC2)C1)c1cccc(Cl)c1 (configuration not stated)	-2	2	8	2	nt	nt
CCOC(=O)CC1(C)OCC(C[N+]2(C)CCCCC2)O1 (configuration not stated)	78*	0	-2	16	81*	-3
CCOc1ccc(CN2C(=O)c3ccccc3C2=O)cc1C(=O)NC1CC(C)(C)NC(C)(C)C1	45*	0	-1	9	64*	-3
CC(=O)c1ccc2c3c(cccc13)C(=O)N(c1c(C)nn(C)c1C)C2=O	48*	0	12	28	4	nt
CCC(Oc1ccccc1OC)C(=O)Nc1ccc2c(c1)OCCO2 (configuration not stated)	nt	0	9	nt	57*	nt
O=C(CSc1nnnn1-c1ccccc1)N1CCc2ccccc21	41*	0	1	17	62*	-2
S=C(NCCCN1CCOCC1)NCCCN1CCOCC1	0	1	1	15	nt	nt
N#CC1(NC(=O)COc2ccccc2[N+](=O)[O-])CCCCC1	48*	0	1	3	22	nt
Cc1ccc(C2=NN(C(=O)CSc3nc4ncc(Cl)cc4[nH]3)C(c3ccco3)C2)cc1 (configuration not stated)	7	2	44	2	nt	nt
CCCn1c(/C=C/c2cc[n+](C)cc2)nc2ccccc21	57*	0	0	19	62*	nt
N#Cc1ccc(OCC(=O)N2CCN(c3ccc(C(F)(F)F)cn3)CC2)cc1	11	1	-6	-2	nt	nt
Clc1ccc(-c2cc(-c3ccccc3)on2)cc1	95*	-2	16	-7	-7	-4
COc1cccc(N2CCN(CC(=O)NC(=O)NCc3ccco3)CC2)c1	47*	-2	-1	25	27*	-4
SMILES	APOBEC3A inh	NTR1 ag	AHR act	A3G deaminase	A3A conf	UDG A3A counter
COc1cccc(C(=O)NCC(=O)N/N=C/c2cn[nH]c2-c2ccccc2)c1	-2	2	19	-6	nt	nt
CCC/C=N/Nc1nc2ccccc2s1	-4	0	45	-9	nt	nt
Cc1nc2ccc(NC(=O)c3cc(Cl)ccn3)cc2s1	49*	0	19	-2	23	0
CCN(CC)C(=O)c1[nH]cnc1C(=O)NCc1ccccc1	-4	1	4	-9	nt	nt
Cc1ccc(-c2nc3ccccc3o2)cc1NC(=S)NC(=O)/C=C/c1ccco1	12	2	34	-5	nt	nt
COc1ccc(OC)c(C2CC(=O)Nc3c2c(=O)[nH]c2ncnn32)c1 (configuration not stated)	-3	2	1	-6	nt	nt
COc1cc(OC)c(C(=O)N(CCc2ccccc2)Cc2ccccc2)cc1OC	65*	0	9	-2	0	-2
CN(c1ccc(Br)cc1)S(=O)(=O)c1ccc2[nH]cc(C(=O)NCCN3CCOCC3)c(=O)c2c1	42*	0	10	6	-1	nt
Cc1ccc(S(=O)(=O)N2CCN(C(=O)C3CSC4(C)CCC(=O)N34)CC2)cc1C (configuration not stated)	2	0	2	3	nt	nt
Cc1ccc(C)c(S(=O)(=O)Nc2cc3c4c(c2)CCC(=O)N4CCC3)c1	2	2	17	-10	nt	nt
CSCC[C@H](NC(=O)c1ccc(Cl)c(S(=O)(=O)N2CCCC2)c1)c1nc2ccccc2[nH]1	45*	2	4	11	54*	2
CCn1c2ccccc2c(=O)c2ccccc21	64*	-1	7	17	19	nt
COc1cccc(OC)c1C(=O)Nc1cccc2c1CCCC2	55*	2	3	-1	-3	1
COc1cccc(-c2nnn(CC(C)=O)n2)c1	53*	1	17	0	-7	0
COc1ccc(OCc2cc(C(=O)O)c(C)o2)cc1	53*	0	2	8	34*	nt
O=C(CNC(=O)c1ccco1)NNC(=O)c1cccc(Cl)c1	-2	-1	3	-5	nt	nt
CC(NC(=O)c1ccc(OC2CCN(S(=O)(=O)N(C)C)CC2)cc1)C1CC1 (configuration not stated)	2	-1	-5	1	nt	nt
CCOC(=O)c1[nH]c2cc3c(cc2c1NC(=O)CN1CCC(C)CC1)OCO3	2	-1	45	0	nt	nt
CCn1c(=O)n(CC)c2cc(NC(=O)C(C)c3ccccc3)c(Br)cc21 (configuration not stated)	54*	0	3	24	26	nt
Cc1ccc2nc(SCC(=O)Nc3ncccn3)[nH]c2c1	-2	1	32	-7	nt	nt
CC(C)C[C@H](NC(=O)C1CCN(S(=O)(=O)c2ccccc2)CC1)C(=O)NCc1ccccn1	-6	1	2	-5	nt	nt
O=C(COC(=O)CNC(=O)c1cccc(OC(F)F)c1)NNC(=O)c1ccccc1	-1	-1	0	-7	nt	nt
O=C(NC1CCCCC1)C1CC(=O)N(c2cccc([N+](=O)[O-])c2)C1 (configuration not stated)	-3	-1	0	0	nt	nt
Cc1ccc(N/N=C2\CS(=O)(=O)N(C)c3ccsc32)cc1	-5	6	41	-9	nt	nt
